Measured potencies and affinities stand elsewhere. Calls of active or inactive are those of the source.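 The calls were made as follows: active = signal drop whose fitted half-maximal potency is at most twice the top valid dose tested; inconclusive = flat curve inhibiting 30 to 70 percent, or a poor fit; inactive = the rest.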
Biological target: Endoplasmic reticulum aminopeptidase 2 (Homo sapiens) (UniProt Q6P179)
Assay: ERAP2 aminopeptidase inhibitors, dose response, selectivity assay for selective ERAP1 modulator project, biochemical, fluorescence plate reader, cherry-picked, set 2 (AID 743320)
Settings: recombinant ERAP2, Arg-AMC fluorescence, 1 h; series mostly up to 11 µM; activity change, negative = inhibition: at the top concentration

Chain of Endoplasmic reticulum aminopeptidase 2 (Homo sapiens) (Q6P179 whole entry, looked up): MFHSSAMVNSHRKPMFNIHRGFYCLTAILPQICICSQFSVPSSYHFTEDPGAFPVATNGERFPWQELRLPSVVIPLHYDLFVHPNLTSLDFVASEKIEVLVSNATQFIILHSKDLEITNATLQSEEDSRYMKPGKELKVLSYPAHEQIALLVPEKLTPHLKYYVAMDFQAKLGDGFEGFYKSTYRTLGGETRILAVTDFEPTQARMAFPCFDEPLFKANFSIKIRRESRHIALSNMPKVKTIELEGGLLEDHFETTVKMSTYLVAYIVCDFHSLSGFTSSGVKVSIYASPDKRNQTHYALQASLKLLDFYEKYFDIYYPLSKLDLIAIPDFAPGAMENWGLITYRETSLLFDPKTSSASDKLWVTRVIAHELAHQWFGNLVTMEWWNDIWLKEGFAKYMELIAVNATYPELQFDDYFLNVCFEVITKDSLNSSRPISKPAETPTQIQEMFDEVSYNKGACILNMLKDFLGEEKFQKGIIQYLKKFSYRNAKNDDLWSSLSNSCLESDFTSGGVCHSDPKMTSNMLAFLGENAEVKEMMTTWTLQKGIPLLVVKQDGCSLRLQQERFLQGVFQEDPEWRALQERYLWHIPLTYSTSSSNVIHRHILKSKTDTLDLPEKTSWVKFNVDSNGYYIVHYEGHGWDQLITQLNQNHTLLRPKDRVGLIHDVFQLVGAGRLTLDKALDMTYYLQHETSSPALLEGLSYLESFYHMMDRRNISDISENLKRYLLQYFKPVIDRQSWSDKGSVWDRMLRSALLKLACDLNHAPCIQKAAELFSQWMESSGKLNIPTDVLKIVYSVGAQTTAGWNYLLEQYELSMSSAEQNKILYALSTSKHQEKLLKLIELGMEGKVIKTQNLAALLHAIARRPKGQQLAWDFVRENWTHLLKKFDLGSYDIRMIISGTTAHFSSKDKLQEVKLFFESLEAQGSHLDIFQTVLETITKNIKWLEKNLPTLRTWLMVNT

Activity change, negative = inhibition, inactive:
Cc1ccc(S(=O)(=O)Nc2ccc3c(c2)C(=O)N([C@@H](C)CO)C[C@H](C)[C@H](CN(C)C)OCCCC[C@@H](C)O3)cc1 14.1%
CCCN(C)C[C@@H]1OCCCC[C@@H](C)Oc2ccc(NS(=O)(=O)c3ccccc3)cc2C(=O)N([C@H](C)CO)C[C@@H]1C 16%
Cc1ccc(-c2cc(C(=O)N3CCCC3)c3ccccc3n2)s1 133%
Cc1cc(=O)oc2c(CN3CCN(C)CC3)c(O)c(Cl)cc12 12%
CCCN(C)C[C@@H]1OCCCC[C@@H](C)Oc2ccc(NS(=O)(=O)c3c(C)noc3C)cc2C(=O)N([C@H](C)CO)C[C@@H]1C -3.16% [at 10 µM]
COCCCn1c(C(=O)N2CCOCC2)cc2c(=O)n3ccccc3nc21 370%
COC(=O)[C@H]1[C@H](CO)[C@H]2Cn3c(ccc(-c4ccncc4)c3=O)[C@H]2N1Cc1ccccc1F 15.2%
CO[C@@H]1CN(C)C(=O)c2ccc(NC(=O)Nc3cccc(Cl)c3)cc2OC[C@@H](C)NC[C@H]1C 3.9%
C[C@@H]1CCCCO[C@@H](CN(C)C)[C@@H](C)CN([C@@H](C)CO)C(=O)c2cc(NS(=O)(=O)c3ccc(F)cc3)ccc2O1 5.3%
Cc1noc(C)c1S(=O)(=O)Nc1ccc2c(c1)C(=O)N([C@H](C)CO)C[C@@H](C)[C@@H](CN(C)CC1CCCCC1)OCCCC[C@@H](C)O2 1.44%
CC(=O)N1CCN(C(=O)C2(NC(=O)Nc3ccc(C)cc3)CCCCC2)CC1 2.05%
COc1ccc(CN(C)C[C@H]2OCCCC[C@@H](C)Oc3ccc(NS(=O)(=O)c4cccs4)cc3C(=O)N([C@@H](C)CO)C[C@H]2C)cc1 2.79%
Cc1noc(C)c1S(=O)(=O)Nc1ccc2c(c1)C(=O)N([C@H](C)CO)C[C@H](C)[C@H](CN(C)Cc1ccc3c(c1)OCO3)OCCCC[C@@H](C)O2 11.2% [at 10 µM]
Cc1ccccc1-c1ccc2c(c1)O[C@@H](CN(C)Cc1ccc(C(=O)O)cc1)[C@@H](C)CN([C@@H](C)CO)S2(=O)=O 0.523%
C[C@H](CO)N1C[C@H](C)[C@H](CN(C)Cc2ccncc2)Oc2c(NC(=O)Nc3ccc(C(F)(F)F)cc3)cccc2C1=O 4.68%
COc1ccc2c3c([nH]c2c1)[C@H](CO)N(Cc1cc(F)ccc1F)CC31CN(C)C1 11.2%
O=C(C[C@H]1CC[C@@H]2[C@H](COC[C@@H](O)CN2C(=O)Nc2cccc(Cl)c2)O1)N1CCCCC1 32.4%
C[C@H]1CN([C@@H](C)CO)C(=O)c2cccc(NC(=O)Nc3ccc4c(c3)OCO4)c2O[C@@H]1CN(C)CC1CC1 12.8%
Cc1ccccc1-c1ccc2c(c1)O[C@@H](CN(C)Cc1ccc(C(=O)O)cc1)[C@@H](C)CN([C@H](C)CO)S2(=O)=O 8.67%
CCCN(C)C[C@@H]1OCCCC[C@@H](C)Oc2ccc(NS(=O)(=O)c3cccs3)cc2C(=O)N([C@H](C)CO)C[C@@H]1C 11%
C[C@@H]1CCCCO[C@@H](CN(C)CC2CC2)[C@@H](C)CN([C@H](C)CO)C(=O)c2cc(NS(=O)(=O)c3ccc(Cl)cc3)ccc2O1 18.4%
COc1ccc(C(=O)O)cc1S(=O)(=O)Nc1cc(C(F)(F)F)ccc1N1CCCCC1 8.35%
C[C@@H]1CCCCO[C@@H](CN(C)CC2CC2)[C@@H](C)CN([C@H](C)CO)C(=O)c2cc(NS(=O)(=O)c3cccs3)ccc2O1 14.7%
Cc1noc(C)c1NC(=O)Nc1ccc2c(c1)C(=O)N([C@H](C)CO)C[C@@H](C)[C@@H](CN(C)Cc1ccc(C(F)(F)F)cc1)OCCCC[C@@H](C)O2 -2.75%
CCCNC(=O)C[C@H]1CC[C@@H]2[C@H](COC[C@H](O)CN2C(=O)Nc2cccc(Cl)c2)O1 19.4%
C[C@H](CO)N1C[C@H](C)[C@H](CN(C)CC2CCCCC2)Oc2c(NC(=O)Nc3ccc4c(c3)OCO4)cccc2C1=O -0.254%
O=C(Nc1ccc(C(F)(F)F)cc1)N1[C@@H]2CNC[C@H]1C2c1ccc(-c2ccncc2)cc1 (some centres undefined) 1.51%
C[C@@H]1CCCCO[C@@H](CN(C)Cc2ccc(C(=O)O)cc2)[C@H](C)CN([C@@H](C)CO)C(=O)c2cc(NS(=O)(=O)c3ccc(Cl)cc3)ccc2O1 24.2%
O=C(O)c1ccccc1NS(=O)(=O)c1cccc(-n2sc3ccccc3c2=O)c1 3.47%

Source: PubChem BioAssay AID743320 (Broad Institute, 2014)
